A selection: hits, their analogues and other compounds. The true share with any hit is near 1.7%.
GLP1R cytotox – qHTS of GLP-1 Receptor Inverse Agonists: Cytotox Screen. AID 624418, 2012. Potency, µM (titrated, usually from 38.3 µM), for inactives: top-dose activity change, negative = inhibition, most hits filed as inhibitors. HEK293 cAMP-luciferase reporter cells, luminescence, 24 h. 0.13% of 410,000 active;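 also: loss of luciferase light is scored as toxicity; % is scaled to controls: 0 for no effect and ±100 for the full control effect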
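A 23 nL compound transfer followed 12 hours of cell culture at 37 deg C; exposure then lasted 24 hr. Luciferase assay detection reagent was dispensed and plates read for luminescence after a 12 min room-temperature wait.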
GLP-1R agonist – qHTS of GLP-1 Receptor Agonists; HEK293 GLP-1R CRE-luciferase, luminescence, 4-6 h; cells express a hypersensitive GLP-1R form; Potency, µM (top dose mostly 45.6 µM), for the others: top-dose activation, actives largely listed as activators; 0.007% of 380,000 active; AID 624172, 2012; also: % of control where 0% means no effect
GLP-1R inv ag – qHTS of GLP-1 Receptor Inverse Agonists (Inhibition Mode). 1.6% of 410,000 active. AID 624417, 2012. Glucagon-like peptide 1 receptor (Homo sapiens), P43220. Potency, µM (series often up to 38.3 µM), for inactives: top-dose activity change, negative = inhibition, most hits filed as inhibitors. HEK293 GLP-1R CRE-luciferase, luminescence, 24 h; GLP-1R form is constitutively active; also: % is scaled to controls: 0 for no effect and ±100 for the full control effect; nearly all actives have a fitted effect of over 55% in size
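Inverse agonists were sought by their lowering of basal cAMP reporter luciferase output in HEK293 cells stably carrying constitutively active human GLP-1R, after 24 h compound treatment.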
PTHR1 ag – qHTS for PTHR1 Agonists: Primary Screen | HEK293 GP2 PTHR1 cells, GloSensor cAMP luminescence, 1 h | Potency, µM (top dose mostly 115 µM), for the others: at the highest dose activation, hits mostly activators | 0.075% of 410,000 active | AID 743266, 2014; also: nearly all actives have a fitted effect of over 55% in size
Target sequence (Q03431 whole entry, looked up): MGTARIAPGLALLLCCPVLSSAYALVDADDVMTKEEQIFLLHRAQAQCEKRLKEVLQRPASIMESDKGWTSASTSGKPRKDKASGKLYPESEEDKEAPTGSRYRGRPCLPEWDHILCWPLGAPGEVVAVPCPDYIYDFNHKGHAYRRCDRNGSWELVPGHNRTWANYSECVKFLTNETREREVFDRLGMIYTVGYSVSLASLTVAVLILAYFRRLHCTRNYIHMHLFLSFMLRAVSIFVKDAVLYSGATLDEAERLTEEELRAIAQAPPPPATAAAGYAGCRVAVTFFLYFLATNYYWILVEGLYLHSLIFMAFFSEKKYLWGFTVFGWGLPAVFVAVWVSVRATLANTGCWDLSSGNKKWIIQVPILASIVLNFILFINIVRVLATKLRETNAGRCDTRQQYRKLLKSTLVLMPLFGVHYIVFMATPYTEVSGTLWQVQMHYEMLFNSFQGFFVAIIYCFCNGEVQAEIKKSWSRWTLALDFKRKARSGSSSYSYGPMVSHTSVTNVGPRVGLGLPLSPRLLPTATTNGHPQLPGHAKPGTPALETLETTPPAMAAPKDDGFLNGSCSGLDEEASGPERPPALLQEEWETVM
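HEK-293-derived GP2 cells expressing PTHR1 and a GloSensor cAMP reporter, 3,000/well, plated overnight, given luciferin plus IBMX (each 0.5 mM as added) for 1 h at 37 °C, then compound for 1 h at 37 °C. Luminescence was read after 15 min at room temperature.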
* = called active by the depositor; i = inactive; ? = inconclusive; . = no result given; [ ] = dose if it differs, or a comment. Calls follow the shape of the dose curve; as a rule, active = well fitted curve in the direction sought with a large enough effect; inconclusive = small, poorly fitted or top-dose-only effect, or another doubt; inactive = no such curve, though single readings can be large; an effect the other way counts as inactive or inconclusive. Potency is read from the fitted curve at half-maximal effect.

SMILES | GLP1R cytotox | GLP-1R agonist | GLP-1R inv ag | PTHR1 ag
COc1ccc(-c2nc(Cn3c(SCc4ccc(F)cc4)nc4cccnc43)c(C)o2)cc1 | 0% | . | -5% | -27%
COC(=O)C1C(=O)C2=C(CC1C)NC(C)=C(C(=O)OC1CCCCC1)C2c1ccc(N(C)C)cc1 (configuration not stated) | -16% | 0% | 10µM* | -5%
CCOCCCNC(=O)/C(C#N)=C/c1ccc(Cl)c([N+](=O)[O-])c1 | ? | -8% | 11µM* | i
COc1cc([N+](=O)[O-])ccc1NC(=O)CC1SC(=Nc2ccc(F)cc2)N(CCC2=CCCCC2)C1=O (configuration not stated) | -9% | 0% | ? | -14%
O=C(Nc1ccccc1N1CCCC1)C1CCN(S(=O)(=O)c2cccc(C(F)(F)F)c2)CC1 | -21% | 2% | ? | i
Cc1ccccc1C(=O)Nc1sc2c(c1C(=O)N1CCC(C)CC1)CCC(C)C2 (configuration not stated) | 1% | . | -8% | -9%
COc1ccc(S(=O)(=O)N2CCCCCC2)cc1NC(=O)Cc1cccc(C(F)(F)F)c1 | 5% | 8% | 10µM* | -18%
CC1CCN(c2nc(-c3ccncc3)nc3ccccc23)CC1 | 9% | 3% | 6.3µM* | ?
COC(=O)C1C(=O)C2=C(CC1C)NC(C)=C(C(=O)OC(C)C)C2c1ccc(C)o1 (configuration not stated) | 2% | -13% | -5% | i
CCOc1ccccc1N1CCN(C(=S)NC(=O)C23CC4CC(CC(C4)C2)C3)CC1 | ? | 3% | ? | 0%
CC(C)C[C@@H](NC(=O)[C@@H](Cc1ccccc1)NC(=O)c1cnccn1)B(O)O | . | 10% | . | .
CCOc1ccc(N(C)S(=O)(=O)c2cc(-c3cc(C)no3)ccc2C)cc1 | 1% | -1% | ? | -29%
O=C(N/N=C/c1cc(Br)cc(Cl)c1O)c1ccc2c(c1)OCO2 | ? | 4% | 2.5µM* | -8%
COC(=O)c1c(-c2cccs2)csc1NC(=O)c1ccc(C(C)C)cc1 | 4% | . | 9% | -20%
CC1CCCN(c2ccc3nc4ccccc4c(=O)n3n2)C1 (configuration not stated) | 3% | -3% | 5µM* | -41%
CCOc1ccc(S(=O)(=O)N2CCC(C(=O)N3CCN(c4ccccc4F)CC3)CC2)cc1C | 10% | 2% | 5.6µM* | -19%
CC(Cc1cccs1)NC(=O)Nc1cccc(Cl)c1 (configuration not stated) | -2% | 2% | 11µM* | -37%
Cn1c(=S)c2[nH]c(SCCN3CCCC3)nc2n(C)c1=O | ? | -5% | 5.6µM* | 13%
CCOc1ccccc1CNC(=O)CCCc1cn(C)c2ccccc12 | 2% | 7% | ? | -46%
COc1cc(Nc2ccccn2)cc(C(=O)Nc2cccc(C(F)(F)F)c2)c1 | ? | 2% | 11µM* | -25%
NS(=O)(=O)c1cccc(NC(=O)CSc2nnc(NC3CC3)s2)c1 | 1% | 0% | 5% | i
Cc1c(C)n(CCc2ccccc2)c2ncnc(NCCCN(C)C)c12 | -27% | 1% | 2µM* | i
COc1ccc(OCCCC(=O)Nc2cc(S(=O)(=O)N3CCCCC3)ccc2C)cc1 | 2% | -5% | 5.6µM* | -64%
CCOc1ccc(NC(=O)c2sc3nc4c(c(-c5ccc(OC)cc5)c3c2N)C(=O)CC(C)(C)C4)cc1 | 6% | . | 1% | -24%
CCCCCCN1C[C@H](n2cc(-c3ccc(F)cc3)nn2)[C@@H](O)C[C@@H]1c1ccc(OC)cc1 | 4% | -5% | -31% | -19%
NC(=O)C(c1ccc(F)cc1)c1ccc(C(=O)c2ccccc2)cc1 (configuration not stated) | -7% | -1% | ? | -20%
Cc1ccc2nc3c(c(Nc4ccc(C)c(C)c4)c2c1)CCC3 | ? | . | ? | i
CN(C)c1ccc(C2C=C(c3ccccc3)Nc3nnnn32)cc1 (configuration not stated) | 87% | . | 12% | -19%
COc1ccc(C(=O)Nc2ccc(N3CCN(C)CC3)cc2)cc1 | 3% | 7% | 13% | -15%
O=C(CN1CCN(Cc2ccc(F)cc2Cl)S1(=O)=O)Nc1ccc(F)cc1 | -30% | . | 0% | -13%
